Mm-Cpn inhibitor – M. maripaludis TRiC chaperonin inhibition | actives 0.031% (n = 330,000) | purified Mm-Cpn ATPase, ADP Transcreener TR-FRET | Potency, µM (series often up to 76.9 µM), inactives show top-dose activity, negative = inhibition, most hits filed as inhibitors | AID 504842; note: % is set by controls: 0 for no effect and ±100 for the full control effect; nearly all actives have a fitted effect of over 80% in size
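ATP (10 uM final) was added to archaeal chaperonin (25 nM final) after 10 min exposure to test compound at 37°C; after 30 min further incubation, ADP was detected by competitive TR-FRET.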
TDP-43 yeast inh – TDP-43 toxicity inhibition in yeast; TDP-43 expressing yeast growth rescue, BacTiter-Glo, 24 h; Potency, µM (top dose mostly 46.1 µM), for inactives: at the top dose growth rescue (activation), usual class: activators; actives 1.8% (n = 410,000); AID 652104; note: % of control where 0% means no effect; nearly all actives have a fitted effect of over 50% in size
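In this qHTS, compounds that restore growth of yeast expressing TDP-43 appear as activators. Cells (OD600=0.02, galactose medium, raffinose-pregrown) are incubated with compound 24 hr at 30 deg C and growth is quantified by BacTiter-Glo.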
ClpP mod – qHTS Assay for Activators of ClpP. ATP-dependent Clp protease proteolytic subunit (Bacillus subtilis (strain 168)), P80244. purified B. subtilis ClpP, FRET peptide cleavage, 20 min. Potency, µM (series often up to 57.5 µM), inactives show top-dose activity change, negative = active. actives 1.9% (n = 340,000). AID 651965, 2013; active = well fitted falling curve with a large enough effect; inconclusive = small, poorly fitted or top-dose-only effect; inactive = no such curve, though single readings can be large or run the other way; note: the source files actives as falling curves though it sought activators and does not explain the sign; nearly all actives have a fitted effect of over 65% in size
Target sequence (P80244 whole entry, looked up): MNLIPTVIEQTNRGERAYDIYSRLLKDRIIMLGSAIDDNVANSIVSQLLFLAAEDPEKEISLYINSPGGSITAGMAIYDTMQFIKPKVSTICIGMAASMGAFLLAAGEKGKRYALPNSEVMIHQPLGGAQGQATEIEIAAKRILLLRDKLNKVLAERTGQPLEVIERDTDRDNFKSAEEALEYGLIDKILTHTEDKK
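ClpP 10 microg/mL final, pH 8 Tris/KCl buffer with BSA, glycerol, Tween-20; compound pinned in; FRET-FV substrate; RT 20 min; Ex320/Em430; ΔFRET vs ADEP 5.8 microM, DMSO, no enzyme.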
FUS suppressor – rescues growth of FUS-expressing yeast; actives 0.24% (n = 390,000); S. cerevisiae FUS-expressing, growth rescue, OD600, 24 h; AID 1347120; Potency, µM (highest dose often 76.6 µM), most hits filed as activators;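 note: plate controls were DMSO vehicle for no effect and reference control for full effect; nearly all actives have a fitted effect of over 55% in size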
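Quantitative HTS measuring growth restoration of FUS-toxic yeast. Galactose-induced cells (OD 0.005) were exposed 24hr at 30C to compounds at several concentrations, then absorbance at 600 nm was recorded.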
Abeta yeast res – A-beta toxicity reversal in yeast. actives 0.063% (n = 410,000). yeast expressing A-beta42, growth rescue, OD600, 48 h; response scale: 0% DMSO, 100% iron-clioquinol control. Potency, µM (top dose mostly 46.1 µM), hits mostly activators; note: nearly all actives have a fitted effect of over 55% in size
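Yeast growth medium received pinned compounds, then yeast cells expressing toxic A-beta were added; plates incubated at 30 C for 48 hr. Growth read as absorbance at 600 nm, normalized to DMSO and equimolar FeCl3 plus clioquinol controls.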
aSyn rescue – rescues yeast growth from alpha-synuclein toxicity; AID 652106; Potency, µM (doses to about 46.1 µM), for inactives: at the highest dose growth rescue (activation), most hits filed as activators; actives 0.14% (n = 370,000); Yeast expressing alpha-synuclein, growth rescue, BacTiter-Glo, 24 h; note: % of control where 0% means no effect; nearly all actives have a fitted effect of over 65% in size
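Galactose-induced alpha-syn yeast (OD600=0.02, raffinose-pregrown) + pinned cpd, 24 hr, 30 deg C; growth by BacTiter-Glo luminescence. Growth restoration scores as activation.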
An asterisk follows results filed as active; i = inactive; ? = inconclusive; nt = no result shown. The list is not random: actives were taken first. Their share in the collection is about 3.6%. Unless noted, calls come from the whole dose curve; as a rule, active = well fitted curve in the direction sought with a large enough effect; inconclusive = small, poorly fitted or top-dose-only effect, or another doubt; inactive = no such curve, though single readings can be large; an effect the other way counts as inactive or inconclusive. Potency is the fitted concentration of half-maximal effect.

SMILES | Mm-Cpn inhibitor | TDP-43 yeast inh | ClpP mod | FUS suppressor | Abeta yeast res | aSyn rescue
O=C1c2ccccc2C(=O)N1CSc1nnc(Nc2ccccc2)s1 | -1% | 10% | nt | i | i | -2%
CCOc1ccccc1CNC(=O)CCn1ccc2cc(S(=O)(=O)N3CCC(C)CC3)ccc21 | nt | 27% | -3% | ? | i | nt
O=C1CC2(CCN(C(=O)c3ccc([N+](=O)[O-])cc3)CC2)Oc2ccccc21 | -1% | -1% | nt | i | i | 1%
CCCCN1C=C(C(=O)OC)C(c2ccccc2C(F)(F)F)C(C(=O)OC)=C1 | 0% | 2% | 32µM* | i | i | -3%
CCCCCCCCCc1conc1C(=O)CP(=O)(OC)OC | nt | 35µM* | -1% | i | i | -4%
Cc1cc2nc(C3CCCCC3)c(Cc3ccsc3)n2c(C)c1Br | nt | 20% | -4% | i | i | 3.5µM*
COc1ccc(-c2noc(Cn3c(=O)c4ccccc4n(CC(=O)Nc4cccc(C(F)(F)F)c4)c3=O)n2)cc1 | nt | 26% | ? | i | i | nt
Nc1ncc2c(n1)CC(c1ccco1)CC2=O (stereo not drawn) | -2% | 14µM* | 0% | i | i | 1%
Cc1ccc2ccc3c(c2n1)NS(=O)(=O)c1ccc(C(F)(F)F)cc1-3 | nt | nt | nt | nt | nt | 10µM*
CCOc1ccc(-c2nc(-c3ccc(OC)cc3)no2)cc1OCC | 1% | ? | 32µM* | i | i | 1%
O/N=C/CCn1c(=S)sc2ccccc21 | 0% | -12% | 0% | i | i | 0%
Cc1ccc(CN2[C@H]3CCCC[C@@H]3OCCS2(=O)=O)cc1 | nt | nt | -2% | nt | nt | nt
COc1ccc(-c2ccccc2)cc1NCc1ccccc1C | -1% | 21% | 13µM* | i | i | -15%
O=C(CC1S/C(=N\S(=O)(=O)c2ccccc2)N(c2ccccc2)C1=O)Nc1ccc(F)cc1 (stereo not drawn) | 0% | -3% | -28% | 18µM* | i | 8%
Cc1ccc(Cl)cc1N1CCN(C(=O)c2noc3c2CCCC3)CC1 | nt | 22µM* | 0% | i | i | nt
COc1ccc(Cn2ccc3ccc(-c4ccc5ccn(C(=O)c6cccc(OC)c6)c5c4)cc32)cc1 | nt | nt | nt | i | nt | nt
CCc1ccc(S(=O)(=O)c2nnn(-c3ccc(F)cc3)c2N)cc1 | nt | 4% | 1% | i | i | nt
CCc1ccc(-c2nc(CN3CCC(C(=O)NCc4ccc(F)cc4)CC3)c(C)o2)cc1 | -3% | 2µM* | 1% | i | i | nt
CCc1ccc2nc(N(CCN(CC)CC)C(=O)c3ccco3)sc2c1 | nt | -5% | -3% | i | i | nt
CCOC(=O)c1cc(-c2ccccc2)n(-c2cccc(C(=O)NC(C)CC)c2)c1C (stereo not drawn) | nt | -13% | -10% | i | i | nt
O=C(C[C@H]1C/C=C\CC[C@H](Cc2ccc(F)cc2)C(=O)O[C@@H](c2ccccc2)CNC1=O)N[C@@H](CO)Cc1ccccc1 | -2% | 21% | 1% | i | i | 3%
O=c1oc2ccccc2cc1-c1csc(Cc2nc(-c3ccc(Cl)cc3)cs2)n1 | -6% | -4% | 3% | i | i | -5%
CCN(c1ccccc1)c1nc2ccsc2c(=O)s1 | -1% | ? | -13% | i | i | -15%
COc1ccc2oc(C(=O)OCC(=O)N(C)C3CCS(=O)(=O)C3)c(C)c2c1 (stereo not drawn) | -2% | 10% | 10µM* | i | i | -1%
Cc1cc(NCc2ccccn2)nc2ccccc12 | -3% | -22% | ? | i | i | -4%
Cc1ccc(CNc2nc(C)nc3sc4c(c23)CCC4)cc1 | -1% | -6% | -2% | i | i | 0%
COc1ccc(NC(=O)Nc2ccc3c(c2)C(=O)N([C@H](C)CO)C[C@H](C)[C@@H](CN(C)C(=O)Nc2ccc(C(F)(F)F)cc2)O3)cc1 | -1% | -10% | 0% | ? | i | -6%

From PubChem BioAssay
